Here are results for 11 compounds from PubChem BioAssay (NCATS).

Values joined by “and” are separate entries in the source; they are usually repeats but may differ in a detail not shown here. Identical values can stand only once. Inconclusive results are not listed. Active and inactive are the calls of the source. The call rests on the fitted dose curve; in most records, active means well fitted inhibition curve with a large enough effect; inconclusive means small, poorly fitted or top-dose-only effect; inactive means flat fitted curve, though single readings scatter.
Potency means the concentration at half of the fitted maximal effect.

The subject of this test is Zika virus NS2B-NS3 protease (linked construct). Briefly: Confirmatory screen NINDS AMC qHTS for Zika virus inhibitors (AID 1347152). Further: nearly all actives have a fitted effect of over 70% in size.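 On activity change, negative = inhibition: AMC fluorescence gain from cleaved Bz-Nle-KRR-AMC substrate over 15 min; top concentration of the series differs between compounds; 0% = no-inhibitor control and -100% = no-enzyme control.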 The following applies: Purified linked NS2B-NS3, AMC substrate fluorescence; series mostly up to 110 µM; activity change, negative = inhibition: at the top concentration. The source says: Assay Submitters (PI): Avindra Nath, Ph.D., National Institute of Neurological Disorders and Stroke (NINDS), Bethesda, MD Radhakrishnan Padmanabhan, Ph.D., Georgetown University (GU), Washington D.C. Zika Virus causes congenital defects, including microcephaly and is associated with Guillain-Barre syndrome, eningoencephalitis and myelitis in infected adult. […] Using a target-based approach, we hope to establish a screening paradigm to uncover novel, cell-active NS2B-NS3 protease (Zika Virus) specific inhibitors from NCATS' collection of small molecules using qHTS. […] Four assay panel was created to identify potential Zika Virus inhibitors. Namely, (1) GU unlinked NS2B-NS3 AMC tagged protease qHTS, (2) GU unlinked NS2B-NS3 Rhodamine tagged protease qHTS, (3) NINDS linked NS2B-NS3 AMC tagged protease qHTS, (4) NINDS linked NS2B-NS3 Rhodamine tagged protease qHTS. Active compounds were re-acquired and re-screened to confirm inhibition. Inhibitors were further screened against various confirmatory and counterscreens in dose response format. Early Translation Branch (ETB) National Center for Advancing Translational Sciences (NCATS), Rockville, MD National Institute of Health (NIH), Bethesda, Maryland
Materials: For the linked assay, Nath lab (NINDS) provided the purified linked NS2B-NS3 protease which is consists of hydrophilic domain of NS2B linked to the NS3 protease domain by a flexible (-[…]-) linker. Control compound aprotinin is obtained from Thermo Scientific (#78432; Waltham, Massachusetts). NS2B-NS3 AMC substrate (Bz-Nle-Lys-Arg-Arg-AMC; Nle-KRR-AMC) purchased from Bachem (#I-1995; Torrance, CA). Ac-VKTGKR-AMC purchased from Genscript or Bachem, Ac-FAAGKR-AMC purchased from Genscript, Ac-GLVKRR-AMC purchased from Genscript, Ac-LKKR-AMC purchased from Genscript. NINDS AMC linked NS2B-NS3 protease qHTS protocol: Briefly, 3 microL of Zika virus linked NS2B-NS3 protease (1 nM for linked final concentration), in assay buffer (10 mM Tris-HCl pH 8.0 with 0.01% Tween 20) was dispensed into a 1,536-well solid-bottom black plate (Greiner Bio One, Monroe, NC). Twenty-three nL of compounds (final concentration range 7.28 nM to 114 microM) or control Aprotinin (final concentration range 3.47 nM to 114 microM) were transferred via Wako Pin-tool (Wako Automation, Richmond, VA). Samples were incubated (room temperature, protected from light) for 15 minutes followed by a 1 microL AMC substrate addition of (final concentration of 10 microM; Km = 18.3 µM). Plates were then read immediately on a ViewLux High-throughput CCD imager (PerkinElmer, Waltham, MA) equipped with standard UV fluorescence optics (340(30) nm excitation, 450(20) nm emission) then incubated (room temperature, protected from light) for 15 minutes (~20% conversion). The change in fluorescence intensity over the 15-minute reaction period was normalized against no-inhibitor and no-enzyme controls and the resulting percent inhibition data were fitted to a 4-parameter Hill equation. Aprotinin was used as the intraplate control.
Consider `CC(C)c1ccccc1Cc1cc(C(=O)Nc2ccc(S(=O)(=O)c3ccccc3C(C)(C)C)cc2)c(O)c(O)c1O`, for which the “activity change, negative = inhibition” value is -5.52% (inactive).

In the case of `CCOC(=O)C1=C(C)NC2=C(C(=O)CC(C)(C)C2)C1c1ccc(-c2ccccc2)cc1` (stereo unspecified), the Potency was 17.1 µM (active). The same measure, in the same setting: as for `O=C(Nc1cc(C(F)(F)F)cc(C(F)(F)F)c1)c1cc(Cl)ccc1O`, the figure is 49.4 µM (active); as for `C[C@@]12O[C@@H](C[C@]1(O)CO)n1c3ccccc3c3c4c(c5c6ccccc6n2c5c31)CNC4=O`, 24.1 µM (active). Still for that read-out and setting: as for `Cc1cc(CN2CCN(c3c(Br)cnc4nc(-c5ccc(N6CCN(C)CC6)cc5)[nH]c34)CC2)no1`, the figure is 34.1 µM (active). `COc1cc(C(=O)NS(=O)(=O)c2ccccc2C)ccc1Cc1cn(C)c2ccc(NC(=O)OC3CCCC3)cc12`: the Potency was 9.61 µM (active). With `CN1CCC(CNc2ccc3ncc(-c4cccc(OC(F)(F)F)c4)n3n2)CC1`, the Potency is 27.1 µM (active). Still for that read-out and setting: with `O=c1c2ccccc2nc2n1CCc1c-2[nH]c2ccccc12` the figure was 24.1 µM (active); with `N#Cc1c(O)c2c(-c3ccc(-c4ccccc4O)cc3)csc2[nH]c1=O`, 4.82 µM (active) and 8.79 µM (active). With `CCN1CCN(Cc2ccc(-c3cc4c(N[C@H](C)c5ccccc5)ncnc4[nH]3)cc2)CC1`, the Potency is 44.1 µM (active). On the same count and under the same terms, with `CCS(=O)(=O)c1cccc(-c2cc(C(=O)NC3CCN(C)CC3)c(C)c3[nH]c4ncc(C)cc4c23)c1` the figure was 24.1 µM (active).
